RGS4 inhibitor: blocks human RGS4-accelerated GTP hydrolysis. AID 504845. P49798. Transcreener GDP fluorescence polarization, RGS4-accelerated GTP hydrolysis. Potency, µM (highest dose often 114 µM), for inactives: top-dose activity change, negative = inhibition, usual class: inhibitors. 390,000 compounds, 0.039% hits; note: % is set by controls: 0 for no effect and ±100 for the full control effect; nearly all actives have a fitted effect of over 75% in size
Target sequence (P49798 whole entry, looked up): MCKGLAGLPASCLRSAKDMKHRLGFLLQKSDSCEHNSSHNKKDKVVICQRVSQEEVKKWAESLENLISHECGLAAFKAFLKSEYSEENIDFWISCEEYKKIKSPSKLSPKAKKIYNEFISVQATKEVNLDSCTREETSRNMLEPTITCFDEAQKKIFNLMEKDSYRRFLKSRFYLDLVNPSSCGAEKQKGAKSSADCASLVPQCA
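MLSMR compounds (23 nl, pin-transferred) preincubated 10 min at room temperature with a 500nM (2x) first reagent, then RGS4 at 900nM (2x) plus Transcreener GDP mix added; fluorescence polarization (620/688 nm) read before and after 90 min at 30 °C.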
GLP-1R inv ag: GLP-1 receptor (human) inverse agonism; HEK293 GLP-1R CRE-luciferase, luminescence, 24 h; GLP-1R form is constitutively active; Potency, µM (highest dose often 38.3 µM), inactives show at the highest dose activity change, negative = inhibition, usual class: inhibitors; P43220; 410,000 compounds, 1.6% hits; note: % is set by controls: 0 for no effect and ±100 for the full control effect; nearly all actives have a fitted effect of over 55% in size
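HEK293 cells stably co-expressing a cAMP-responsive luciferase reporter and constitutively active GLP-1R were seeded, incubated 12 h, then exposed to compounds for 24 h at 37 C. Luminescence was read 12 min after detection reagent; inverse agonists lower signal.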
HEK293 tox: cytotoxic in the GLP-1 receptor inverse agonist counter-screen | 410,000 compounds, 0.13% hits | HEK293 cAMP-luciferase reporter cells, luminescence, 24 h | Potency, µM (top dose mostly 38.3 µM), for the others: at the top dose activity change, negative = inhibition, actives largely listed as inhibitors | AID 624418;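 note: loss of luciferase light is scored as toxicity; % is set by controls: 0 for no effect and ±100 for the full control effect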
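Seeding density was 200 cells/uL; after overnight-length (12 h) culture, 23 nL compounds went on for 24 h at 37 °C. Readout used a luciferase detection reagent, luminescence taken after 12 min at room temperature.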
GLP-1R agonist: GLP-1 receptor (human) agonism | P43220 | HEK293 GLP-1R CRE-luciferase, luminescence, 4-6 h; cells express a hypersensitive GLP-1R form | Potency, µM (highest dose often 45.6 µM), for the others: at the top dose activation, usual class: activators | 380,000 compounds, 0.007% hits; note: % of control where 0% means no effect
PTHR1 agonist: activates the human parathyroid hormone receptor PTHR1. HEK293 GP2 PTHR1 cells, GloSensor cAMP luminescence, 1 h. Potency, µM (highest dose often 115 µM), for inactives: at the top dose activation, most hits filed as activators. 410,000 compounds, 0.075% hits; note: nearly all actives have a fitted effect of over 55% in size
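HEK-293-derived GP2 cells expressing PTHR1 and a GloSensor cAMP reporter, 3,000/well, plated overnight, given luciferin plus IBMX (each 0.5 mM as added) for 1 h at 37 °C, then compound for 1 h at 37 °C. Luminescence was read after 15 min at room temperature.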
Numbers without * were called inactive; [ ] = dose if it differs, or a comment. Hits are enriched below; roughly 1.7% of the tested compounds scored in any of these assays. Calls come from the whole dose curve; as a rule, active = well fitted curve in the direction sought with a large enough effect; inconclusive = small, poorly fitted or top-dose-only effect, or another doubt; inactive = no such curve, though single readings can be large; an effect the other way counts as inactive or inconclusive. Potency is the fitted concentration of half-maximal effect.

How did CNC(=O)OCN1C(=O)C2CC=CCC2C1=O (stereo not given) do in these assays?
RGS4 inhibitor: -9%; GLP-1R inv ag: 6%; HEK293 tox: 1%; GLP-1R agonist: 0%; PTHR1 agonist: -20%

How did CCOc1ccccc1NC(=O)CN(CCc1ccccc1)S(=O)(=O)c1ccc(C)cc1 do in these assays?
RGS4 inhibitor: 13%; GLP-1R inv ag: 10µM*; HEK293 tox: 0%; PTHR1 agonist: inactive

How did COc1ccc(C(CNC(=O)c2oc3ccccc3c2C)N2CCCC2)cc1 (stereo not given) do in these assays?
RGS4 inhibitor: -22%; GLP-1R inv ag: inconclusive; HEK293 tox: -25%; GLP-1R agonist: inconclusive; PTHR1 agonist: inactive

What do the screens show for `COc1ccc(/C=C/c2nc3ccccc3c(=O)n2-c2cccc(C(F)(F)F)c2)cc1`?
RGS4 inhibitor: -12%; GLP-1R inv ag: inconclusive; HEK293 tox: -17%; PTHR1 agonist: -77%

What do the screens show for `COc1nc(N)nc(NC(=O)c2cccs2)c1N=O`?
RGS4 inhibitor: inconclusive; GLP-1R inv ag: 63%; HEK293 tox: 0%; GLP-1R agonist: 4%; PTHR1 agonist: -23%

Results for Cc1nn2c(NC(C)C)c3c(nc2c1-c1ccccc1)CCC3 ?
RGS4 inhibitor: -9%; GLP-1R inv ag: 10µM*; HEK293 tox: -8%; GLP-1R agonist: 23%; PTHR1 agonist: -61%

Results for CCN1/C(=C/c2ccc3ccccc3[n+]2CC)C=Cc2ccccc21 ?
RGS4 inhibitor: -15%; GLP-1R inv ag: inconclusive; HEK293 tox: 4.5µM*; GLP-1R agonist: -35%; PTHR1 agonist: -24%[57.5 µM]

Results for CCCCCCN1C[C@@H](n2cc(COC(=O)c3ccccc3)nn2)[C@H](O)C[C@@H]1c1ccc(OC)cc1 ?
GLP-1R inv ag: 14µM*; HEK293 tox: -23%; GLP-1R agonist: -3%; PTHR1 agonist: -28%

Results for COc1cc(C2C(C#N)=C(N)N(Nc3ccccc3)C3=C2C(=O)CC(C)(C)C3)ccc1OCc1ccccc1 (stereo not given) ?
RGS4 inhibitor: 2%; GLP-1R inv ag: 3.2µM*; HEK293 tox: 14%; GLP-1R agonist: -14%; PTHR1 agonist: -18%[57.5 µM]

How did COc1cccc(NC(=S)N2CCC(c3ccc(C)cc3)C2)c1 (stereo not given) do in these assays?
RGS4 inhibitor: 9%; GLP-1R inv ag: inconclusive; HEK293 tox: -25%; GLP-1R agonist: 13%; PTHR1 agonist: -1%

Results for Cc1c(Cl)cccc1Nc1nn2c(=O)c3ccc(C(=O)N(C)Cc4ccccc4)cc3nc2s1 ?
RGS4 inhibitor: 15%; GLP-1R inv ag: -14%; HEK293 tox: 0%; PTHR1 agonist: inactive

Results for Cc1cccc(NCC(=O)N/N=C\c2c[nH]c3ccccc23)c1 ?
RGS4 inhibitor: -9%; GLP-1R inv ag: 10µM*; HEK293 tox: inconclusive; GLP-1R agonist: 0%; PTHR1 agonist: -3%

How did COc1ccc(NCC(=O)n2c(C)c(C)c3ccccc32)cc1 do in these assays?
RGS4 inhibitor: 0%; GLP-1R inv ag: -6%[7.66 µM]; HEK293 tox: -7%[7.66 µM]; GLP-1R agonist: -1%; PTHR1 agonist: inactive

Results for CCOC(=O)c1c(C)[nH]c(C)c1C(=O)CSc1nc2ccccc2c(=O)n1-c1ccc(CC)cc1 ?
RGS4 inhibitor: 2%; GLP-1R inv ag: 10µM*; HEK293 tox: -12%; GLP-1R agonist: 9%; PTHR1 agonist: -11%

How did COc1ccc(C2=Nn3c(nnc3-c3cccnc3)SC2)cc1OC do in these assays?
RGS4 inhibitor: -17%; GLP-1R inv ag: 0%; HEK293 tox: 8%; GLP-1R agonist: 2µM*; PTHR1 agonist: -6%[57.5 µM]

Results for S=C(NCCC(c1ccccc1)c1ccccc1)Nc1cccc(Cl)c1 ?
RGS4 inhibitor: -8%; GLP-1R inv ag: 11µM*; HEK293 tox: inconclusive; GLP-1R agonist: -4%; PTHR1 agonist: -17%[57.5 µM]

What do the screens show for `Cc1occc1-c1nnc(SCC(=O)Nc2ccccc2)n1CCc1ccccc1`?
RGS4 inhibitor: 5%; GLP-1R inv ag: 11µM*; HEK293 tox: -14%; GLP-1R agonist: 1%; PTHR1 agonist: inactive

High-throughput results (PubChem BioAssay)
